Reference: PubChem BioAssay AID1159580 (chemical genetic matrix, 2015)
About 2,000 (36%) of roughly 5,500 compounds were called active. Roughly 18% stayed inconclusive and do not appear here. Cut-off read from the data, not from the text of the source: active = normalized growth mostly below about 0.91 (no sharp cut-off); inconclusive = no clear call, values can overlap the other calls; inactive = mostly above about 0.92. The list shows a part of the results.

Assay: chemical genetic growth profiling, strain panel (AID 1159580);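 note: tested at 20 µM; growth read once vehicle control cultures reached saturation at 30 °C; 1 = growth at the plate median or of vehicle wells; lower values mean less growth of the strain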
Settings: growth OD

Measured: normalized growth

Cc1c(N(C)CS(=O)(=O)O)c(=O)n(-c2ccccc2)n1C
inactive: S. cerevisiae deletion strains, locus YJR075W, strain HOC1, hits give low values 1 | S. cerevisiae deletion strains, locus YKL009W, strain mrt4, hits give low values 1.03 | S. cerevisiae deletion strains, locus YKL068W, hits give low values 0.998 | S. cerevisiae deletion strains, locus YKL085W, strain MDH1 (second series), hits give low values 0.99 | S. cerevisiae deletion strains, locus YKL085W, strain MDH1, hits give low values 0.99 | S. cerevisiae deletion strains, locus YKL160W, strain elf1, hits give low values 1.02 | S. cerevisiae deletion strains, locus YKL190W, strain CNB1, hits give low values 1.01 | S. cerevisiae deletion strains, locus YKR001C, strain vps1, hits give low values 1.01 | S. cerevisiae deletion strains, locus YKR026C, strain gcn3, hits give low values 1.01 | S. cerevisiae deletion strains, locus YKR091W, strain srl3, hits give low values 1.01 | S. cerevisiae deletion strains, locus YLL001W, strain dnm1, hits give low values 1.01 | S. cerevisiae deletion strains, locus YLL026W, hits give low values 1.01 | S. cerevisiae deletion strains, locus YLL041C, strain sdh2, hits give low values 1 | S. cerevisiae deletion strains, locus YLR027C, strain aat2, hits give low values 1.01 | S. cerevisiae deletion strains, locus YLR039C, strain RIC1, hits give low values 0.92 | S. cerevisiae deletion strains, locus YLR058C, strain SHM2, hits give low values 0.987 | S. cerevisiae deletion strains, locus YLR102C, strain apc9, hits give low values 0.984 | S. cerevisiae deletion strains, locus YLR113W, strain HOG1, hits give low values 0.996 | S. cerevisiae deletion strains, locus YLR221C, strain rsa3, hits give low values 1.01 | S. cerevisiae deletion strains, locus YLR258W, strain gsy2, hits give low values 1.01 | S. cerevisiae deletion strains, locus YLR262C, strain YPT6 (second series), hits give low values 0.999 | S. cerevisiae deletion strains, locus YLR262C, strain YPT6, hits give low values 0.962 | S. cerevisiae deletion strains, locus YLR268W, strain sec22, hits give low values 0.992 | S. cerevisiae deletion strains, locus YLR320W, strain mms22, hits give low values 1.03 | S. cerevisiae deletion strains, locus YLR330W, strain CHS5, hits give low values 0.993 | S. cerevisiae deletion strains, locus YLR342W, strain FKS1 (second series), hits give low values 0.961 | S. cerevisiae deletion strains, locus YLR342W, strain FKS1, hits give low values 1.02 | S. cerevisiae deletion strains, locus YLR357W, strain rsc2, hits give low values 1.03 | S. cerevisiae deletion strains, locus YLR370C, strain arc18, hits give low values 1 | S. cerevisiae deletion strains, locus YLR371W, strain rom2, hits give low values 0.977 | S. cerevisiae deletion strains, locus YLR384C, strain iki3, hits give low values 1.01 | S. cerevisiae deletion strains, locus YLR418C, strain cdc73, hits give low values 0.948 | S. cerevisiae deletion strains, locus YML016C, strain PPZ1, hits give low values 0.99 | S. cerevisiae deletion strains, locus YML032C, strain rad52, hits give low values 0.999 | S. cerevisiae deletion strains, locus YML120C, strain ndi1, hits give low values 1.01 | S. cerevisiae deletion strains, locus YML124C, strain tub3, hits give low values 0.988 | S. cerevisiae deletion strains, locus YMR058W, strain fet3, hits give low values 1.01 | S. cerevisiae deletion strains, locus YMR078C, strain ctf18, hits give low values 0.978 | S. cerevisiae deletion strains, locus YMR125W, strain sto1, hits give low values 1.02 | S. cerevisiae deletion strains, locus YMR129W, hits give low values 1 | S. cerevisiae deletion strains, locus YMR205C, strain PFK2, hits give low values 1.02 | S. cerevisiae deletion strains, locus YMR223W, strain ubp8, hits give low values 0.962 | S. cerevisiae deletion strains, locus YMR231W, strain pep5, hits give low values 1.02 | S. cerevisiae deletion strains, locus YMR263W, strain SAP30, hits give low values 1.01 | S. cerevisiae deletion strains, locus YMR307W, strain GAS1, hits give low values 0.906 | S. cerevisiae deletion strains, locus YNL067W, strain RPL9B, hits give low values 1.01 | S. cerevisiae deletion strains, locus YNL071W, strain lat1, hits give low values 1.02 | S. cerevisiae deletion strains, locus YNL183C, strain NPR1, hits give low values 0.924 | S. cerevisiae deletion strains, locus YNL209W, strain ssb2, hits give low values 1.02 | S. cerevisiae deletion strains, locus YNL233W, strain BNI4, hits give low values 1 | S. cerevisiae deletion strains, locus YNL248C, strain rpa49, hits give low values 1.02 | S. cerevisiae deletion strains, locus YNL250W, strain rad50, hits give low values 0.969 | S. cerevisiae deletion strains, locus YNL271C, strain bni1, hits give low values 0.992 | S. cerevisiae deletion strains, locus YNL298W, strain CLA4, hits give low values 0.993 | S. cerevisiae deletion strains, locus YNL307C, strain MCK1, hits give low values 0.987 | S. cerevisiae deletion strains, locus YNL322C, strain KRE1 (second series), hits give low values 1.01 | S. cerevisiae deletion strains, locus YNL322C, strain KRE1, hits give low values 0.998 | S. cerevisiae deletion strains, locus YNR049C, strain mso1, hits give low values 1 | S. cerevisiae deletion strains, locus YNR052C, strain pop2, hits give low values 0.985 | S. cerevisiae deletion strains, locus YOL006C, strain TOP1, hits give low values 1.14 | S. cerevisiae deletion strains, locus YOL012C, strain htz1 0.803 | S. cerevisiae deletion strains, locus YOL147C, strain pex11, hits give low values 0.985 | S. cerevisiae deletion strains, locus YOR001W, strain rrp6, hits give low values 1.01 | S. cerevisiae deletion strains, locus YOR061W, strain CKA2, hits give low values 0.989 | S. cerevisiae deletion strains, locus YOR069W, strain VPS5, hits give low values 0.984 | S. cerevisiae deletion strains, locus YOR070C, strain gyp1, hits give low values 1.01 | S. cerevisiae deletion strains, locus YOR080W, strain dia2, hits give low values 1.01 | S. cerevisiae deletion strains, locus YOR083W, strain WHI5, hits give low values 1.02 | S. cerevisiae deletion strains, locus YOR106W, strain vam3, hits give low values 1.03 | S. cerevisiae deletion strains, locus YOR136W, strain idh2, hits give low values 0.986 | S. cerevisiae deletion strains, locus YOR144C, strain elg1, hits give low values 0.989 | S. cerevisiae deletion strains, locus YOR184W, strain ser1, hits give low values 1.03 | S. cerevisiae deletion strains, locus YOR231W, strain MKK1, hits give low values 0.996 | S. cerevisiae deletion strains, locus YOR265W, strain rbl2, hits give low values 1.01 | S. cerevisiae deletion strains, locus YOR270C, strain vph1, hits give low values 1.05 | S. cerevisiae deletion strains, locus YOR290C, strain snf2, hits give low values 1.01 | S. cerevisiae deletion strains, locus YOR316C, strain cot1, hits give low values 0.981 | S. cerevisiae deletion strains, locus YPL051W, strain arl3, hits give low values 1.01 | S. cerevisiae deletion strains, locus YPL055C, strain LGE1, hits give low values 1.05 | S. cerevisiae deletion strains, locus YPL078C, strain atp4, hits give low values 1.02 | S. cerevisiae deletion strains, locus YPL106C, strain sse1, hits give low values 1.02 | S. cerevisiae deletion strains, locus YPL240C, strain hsp82, hits give low values 1.01 | S. cerevisiae deletion strains, locus YPL256C, strain CLN2, hits give low values 1.01 | S. cerevisiae deletion strains, locus YPR119W, strain clb2, hits give low values 0.986 | S. cerevisiae deletion strains, locus YPR141C, strain kar3, hits give low values 0.981 | S. cerevisiae deletion strains, locus YPR163C, strain tif3, hits give low values 1.01 | S. cerevisiae deletion strains, locus YPR167C, strain met16, hits give low values 0.977 | S. cerevisiae deletion strains, strain wtn01, hits give low values 0.986 | S. cerevisiae strains, strain wild type, hits give low values 0.995
